# Screens: PubChem BioAssay, National Center for Advancing Translational Sciences (NCATS)
# In the library only some 19% were active in any assay of this set; here they are far more common.
# KB-3-1 tox: kills parental KB-3-1 adenocarcinoma cells. Potency, µM (series often up to 46.1 µM), hits mostly cytotoxic. 400,000 compounds, 1.4% hits. AID 1347075. KB-3-1 viability, CellTiter-Glo ATP luminescence, 72 h; note: nearly all actives have a fitted effect of over 60% in size
#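 72 h, 37 °C compound treatment of KB-3-1 parental cells; CellTiter-Glo added, 10 min, luminescence read. Data corrected against DMSO-only plates and normalized before curve fitting.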
# HT1080 IDH1KD tx: HT-1080 IDH1 knockdown cell toxicity (counter line). 360,000 compounds, 2% hits. HT-1080 IDH1 knockdown viability, ATP luminescence, 48 h. Potency, µM (doses to about 46.1 µM), usual class: cytotoxic
#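 IDH1KD HT-1080 cells, 750/well, RPMI + 5% FBS; compound pinned after 2 h settling; 48 h, 37 °C; CellTiter-Glo luminescence; % activity normalised to DMSO and no-cell wells; curves fitted, classed by r2 and efficacy.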
# HT1080-NT tox: kills 2HG-producing HT-1080-NT fibrosarcoma cells; HT-1080-NT fibrosarcoma viability, CellTiter-Glo ATP luminescence, 48 h; Potency, µM (doses to about 46.1 µM), most hits filed as cytotoxic; 360,000 compounds, 1.6% hits;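 note: NT is the 2HG producing partner of a matched IDH1 knockdown line; nearly all actives have a fitted effect of over 55% in size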
#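 Toxicity toward the 2HG-producing NT line was scored as %Activity, normalised to DMSO and no-cell wells, from CellTiter-Glo luminescence after 48 hours' treatment.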
# KB-V1 MDR tox: KB-V1 MDR subline cytotoxicity; AID 1347076; 400,000 compounds, 3.4% hits; KB-V1 MDR cells viability, CellTiter-Glo, 72 h; Potency, µM (doses to about 46.1 µM), most hits filed as cytotoxic; note: nearly all actives have a fitted effect of over 60% in size
#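 In this primary screen, KB-V1 cells overexpressing P-gp are incubated with library compounds (lowest to highest concentration) for 72 h at 37 degrees C before a luminescent ATP viability read.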
# TDP1 cell noCPT: qHTS for Inhibitors of human tyrosyl-DNA phosphodiesterase 1 (TDP1): qHTS in cells in absence of CPT | Potency, µM (doses to about 46.2 µM), actives largely listed as inhibitors | 420,000 compounds, 15% hits | DT40 Tdp1-/- hTDP1 cells, no CPT, ATP luminescence, 48 h; note: nearly all actives have a fitted effect of over 55% in size
#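 Stably hTDP1-transfected Tdp1-null chicken DT40 cells were treated with library compounds minus camptothecin and grown for at least 48 hr at 37 °C, after which cellular ATP was quantified by luminescence.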
# DT40 TDP1 CPT: DT40-hTDP1 cell growth loss with CPT; chicken DT40 Tdp1-/-;hTDP1 cells + 20 nM CPT, ATP luminescence, 48 h; Potency, µM (highest dose often 46.2 µM), most hits filed as inhibitors; 420,000 compounds, 12% hits; note: nearly all actives have a fitted effect of over 55% in size
#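 Chicken DT40 Tdp1-/- cells complemented with human TDP1, 400 cells/well, exposed to compounds plus 20 nM camptothecin for at least 48 h at 37 C; viability read as ATP content by CellTiter-Glo luminescence.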
# Hits are given with their value; 0 = inactive; ? = inconclusive; - = not tested or not shown; [ ] = remark or other dose. Calls come from the whole dose curve; as a rule, active = well fitted curve in the direction sought with a large enough effect; inconclusive = small, poorly fitted or top-dose-only effect, or another doubt; inactive = no such curve, though single readings can be large; an effect the other way counts as inactive or inconclusive.
SMILES,KB-3-1 tox,HT1080 IDH1KD tx,HT1080-NT tox,KB-V1 MDR tox,TDP1 cell noCPT,DT40 TDP1 CPT
COc1ccc(N(Cc2cccs2)C(=O)COc2ccc([N+](=O)[O-])cc2)cc1,0,-,-,?,26µM,?
COc1ccccc1CNc1cc(-c2c(C)noc2C)ncn1,-,-,-,-,0,0
Cc1ccccc1Cc1c(C)nc2c(C(=O)NCc3ccc4c(c3)OCO4)cnn2c1C,0,0,0,18µM,?,18µM
CCc1cc2c(=O)c(-c3ccc4c(c3)OCCO4)coc2cc1OC(=O)c1ccco1,0,0,?,?,21µM,?
COc1cc(CNn2c(C)n[nH]c2=S)cc(Cl)c1OCc1ccc(F)cc1,0,0,0,?,0,0
CCCCCCCCNC(C)C(O)c1ccc(SC(C)C)cc1 (configuration not stated),0,?,23µM,16µM,16µM,18µM
Cc1ccc(C(C)C)c(OCC(=O)N2CCC(c3nc4ccccc4o3)CC2)c1,-,-,-,-,15µM,?
CCOc1ccccc1NC(=O)C(OC(=O)c1ccccc1NS(=O)(=O)c1cccs1)c1ccccc1 (configuration not stated),0,0,0,0,?,0
CC1=CC(C)(C)Nc2ccc(C)cc21,0,0,0,0,0,0
COc1ccc(C(C)(C)C)cc1NC(=O)COC(=O)CSCc1c(C)noc1C,0,0,0,0,0,0
COc1ccc(NC(=O)CN2CCN(CC(=O)Nc3ccc(F)cc3F)CC2)cc1,0,0,0,0,?,0
FC(F)(F)c1ccccc1-c1ccc2ncnc(NCc3cccnc3)c2c1,-,-,-,-,7.3µM,2.1µM
COC(=O)N1CCCc2cc(S(=O)(=O)N3CCN(c4ccccc4)CC3)ccc21,0,-,-,?,-,-
CCC(c1nnc(SCC(=O)Nc2c(F)cccc2F)n1Cc1ccccc1)N(C)C (configuration not stated),0,0,0,0,0,0
O=C(Nc1cccnc1)c1ccc(N2CCCC2)c([N+](=O)[O-])c1,0,0,0,?,0,0
CC1(C)Oc2ccc(C(=O)N3CCCC3)cc2N(CC(=O)NCc2ccccc2)C1=O,0,0,0,0,0,0
Cc1nn(C(=O)c2ccccc2)c(C)c1Sc1ccc(Cl)cc1,?,-,-,7.3µM,8.2µM,?
Cc1ccc2c(c1)N(C(=O)CCC(=O)NC1CCN(Cc3ccccc3)CC1)CC(C)O2 (configuration not stated),0,0,0,0,?,21µM
Cc1ccc(N(CC(=O)Nc2ccc(Cl)cc2)S(=O)(=O)c2cccc3nonc23)cc1,0,-,-,?,?,?
COc1ccc(CCN(C)S(=O)(=O)c2cn(C)c(=O)n(C)c2=O)cc1OC,0,0,0,0,0,0
C(=N\Nc1nc2ccccc2s1)/c1ccco1,0,?,?,?,?,0
COc1ccc(N(CC(=O)Nc2cccc(N(C)S(C)(=O)=O)c2)S(=O)(=O)c2ccc(F)cc2)cc1,0,0,0,?,?,16µM
COc1ccc(NC(=O)CSc2nc3c(oc4ccccc43)c(=O)n2-c2ccccc2)cc1OC,0,-,-,0,?,?
CCOCCCNC(=O)CN1C(=O)/C(=C/c2ccccc2)Sc2ccccc21,0,0,0,14.6µM,?,?
O=c1c2sccc2nc(SCc2cc(=O)n3cc(Br)ccc3n2)n1Cc1ccccn1,?,0,0,?,21µM,21µM
SMILES,KB-3-1 tox,HT1080 IDH1KD tx,HT1080-NT tox,KB-V1 MDR tox,TDP1 cell noCPT,DT40 TDP1 CPT
CCOC(=O)[C@]12CCC=C1N(Cc1ccccc1)C(=O)[C@H](CC(=O)NCc1cccc3ccccc13)C2,0,0,0,?,?,?
O=C(O)c1cccc(Nc2ccncc2[N+](=O)[O-])c1,0,0,0,0,18µM,?
CN(C)C(=O)COc1ccc(S(=O)(=O)c2ccc(OCC(=O)N(C)C)cc2)cc1,0,0,0,0,0,0
CCCN(CCC)C(=O)Cn1c(=O)n(Cc2ccc(C(=O)NCCc3ccc(OC)c(OC)c3)cc2)c(=O)c2ccccc21,0,-,-,0,?,?
O=C(COc1ccccc1)N=C1SC2CS(=O)(=O)CC2N1c1cccc(F)c1 (configuration not stated),0,0,0,0,0,0
COc1cc(Nc2nc(SCc3ccccc3F)nc3ccccc23)cc(OC)c1,-,-,-,-,18µM,?
COc1ccc(S(=O)(=O)NCc2cccnc2)cc1NC(=O)c1ccccc1,0,0,0,0,0,0
Cc1cc(C)c(NC(=O)C(C)n2c(=O)cc(-c3ccccc3)c3c(C)nn(C)c32)c(C)c1 (configuration not stated),0,-,-,0,0,0
CC(C)(C)c1cc(Cl)c(O)c(NC(=S)NC(=O)c2cccnc2)c1,0,?,0,?,6.51µM,4.61µM
CC(C)c1ccc(CN2CCC2(C)C(=O)Nc2cccc(Oc3ccccc3)c2)cc1 (configuration not stated),0,0,?,0,18.4µM,?
O=C(Nc1cc2c(cc1Br)OCCCO2)c1ccccc1,0,0,0,20.6µM,0,0
COc1cc(NS(=O)(=O)c2ccc(N/C=C\C(=O)c3ccc(C)cc3)cc2)nc(OC)n1,0,0,0,0,20.6µM,11.6µM
CSc1ccc(NC(=O)NCCCN2CCC(Cc3ccccc3)CC2)cc1,0,0,0,0,23µM,?
CCc1ccccc1N1CC(c2nc3ccccc3n2Cc2cccc(C)c2)CC1=O (configuration not stated),0,-,-,0,13µM,10.3µM
COc1cccc(NC(=O)Cn2nnc(C(=O)NCc3cccs3)c2N)c1,0,?,?,?,0,0
COC(=O)Nc1nc2ccc(SC(C)C)cc2[nH]1,1.5µM,1.3µM,?,1µM,3.3µM,0.82µM
COCCNC(=O)c1nn(-c2ccc(Cl)cc2)nc1CO,-,-,-,-,0,0
CCN1CCN(Cc2ccc(NC(=O)c3ccc(C)c(NC(=O)c4nccn4C)c3)cc2C(F)(F)F)CC1,0,0,0,0,0,0
CCc1ccc2oc(C(=O)Nc3cccc(C(F)(F)F)c3)cc(=O)c2c1,0,-,-,0,0,0
